Here are results for 14 compounds from PubChem BioAssay (NCI).

Each structure is given as a SMILES string. This is part of a sample that, as a whole, favours compounds with a hit. Of some 83,000 tested, about 20% had one in any assay.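 Percent growth is the endpoint: 0 to 100 indicates growth inhibition (40 means 60% inhibition), 0 means no net growth, and negative values indicate cell death.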 Unmarked numbers belong to inactive results. The source made the active and inactive calls. Rule for the calls: active = growth percent below 10; inactive = the rest.

This experiment has as its system SF-268 CNS. As to the kind of experiment: NCI-60 one-dose screen, 48 h (100 = growth as untreated, 0 = no growth, -100 = all killed). To be noted: 10 µM unless noted.
Consider `CC(C)(C)c1ccc(Cn2cc(CSc3nc4ccccc4s3)nn2)cc1`, for which the growth was 95.3%.

As for `CCN1CCN(Cc2ccc(Cc3ncc(F)c(-c4cc(F)c5nc(C)n(C(C)C)c5c4)n3)nc2)CC1`, the growth is 54.4%.

Take `CC(=O)NCC(=O)N1[C@@H]2CC[C@H]1c1ccc(Nc3ncc(C(F)(F)F)c(NC4CCC4)n3)cc12`: the growth is 38.6% [2.5 µM].

Regarding `O=C(NOCCO)c1cc(CN2OCCCC2=O)c(F)c(F)c1Nc1ccc(I)cc1F`, the growth was 67.5%.

Take `CC(C)CC(=O)Nc1n[nH]c2c1CN(C(=O)C1CCN(C)CC1)C2(C)C`: the growth is 12.1%.

In the case of `Cc1ccc(N)cc1CN1C(=O)c2ccccc2C1=O`, the growth was 121%.

As for `COCc1c(-c2ccc(NC(=O)Nc3cc(C(F)(F)F)ccc3F)c(F)c2)c2c(N)ncnn2c1CN1CCOCC1`, the growth is -14.5% (active).

`O=C(CNc1nc2ccccc2s1)Nc1ccc(-c2nc3ccccc3s2)cc1`: the growth is 92.1%.

Take `N#CC[C@H](C1CCCC1)n1cc(-c2ncnc3[nH]ccc23)cn1`: the growth is 59.8%.

Regarding `C=CC(=O)Nc1cc2c(Nc3ccc(F)c(Cl)c3)ncnc2cc1C#CC(C)(C)N1CCN(C)CC1`, the growth was -94.3% (active).

With `CC(=O)C1=C(C)NC(SCc2nnc(-c3ccc(C)cc3)o2)=NC1c1ccc(F)cc1` (centres undefined), the growth was 111%.

In the case of `CNC(=O)c1ccc(Nc2ncc(C(F)(F)F)c(NCc3nccnc3N(C)S(C)(=O)=O)n2)cc1`, the growth was 2.86% (active).

As to `C/C=C/C=N/NC(=S)Nc1ccccc1`, the growth is 100%.

On to `COc1cc(N2CCC(N(C)C)CC2)ccc1Nc1ncc(Cl)c(Nc2ccccc2P(C)(C)=O)n1`, for which the growth was -26.8% (active).
